For 14 compounds, growth results are on record in PubChem BioAssay (NCI).

About 83,000 compounds went through this panel and 20% of them were active in at least one assay; those are over-represented in the sample as a whole.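 Each cell line was grown in a 96-well plate and treated with one concentration of compound for 48 hours. Values below 10 were considered active.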 A number with no mark means an inactive call. Activity calls are given as the source filed them.

Common to all, as to test: NCI-60 one-dose screen, 48 h (100 = growth as untreated, 0 = no growth, -100 = all killed)
Conditions in all cases: 10 µM unless noted

The subject of experiment [1] is NCI-H23 lung.
Experiment [2] has as its system NCI-H226 lung.
In experiment [3] the test system is NCI-H322M lung.
Experiment [4] concerns HOP-62 NSCLC.
In experiment [5] the test system is NCI-H460 lung.
The test system of experiment [6] is HOP-92 NSCLC.
Experiment [7] relates to NCI-H522 lung.
In experiment [8] the test system is A549/ATCC NSCLC.
Experiment [9] has as its system 786-0 renal.
For experiment [10], the system named is COLO 205 colon.

With `C/C(=N\NC(=O)/C=C/CC(=O)O)c1nnn(-c2ccc([N+](=O)[O-])cc2)c1C`, the growth in experiment [1] was 97.8%; in [2], 96.9%; in experiment [3], 99.1%; in [4], 104%; in experiment [5] it was 111%; in experiment [6], 74.3%. The growth in experiment [7] is 98.6%; in [8], 102%; in [9] it was 101%; in experiment [10] it was 108%.

`Cc1ccc([C@H]2c3[nH]c4ccccc4c3C[C@H]3C(=O)N(CCCCCCC(=O)NO)CC(=O)N23)s1`: the growth in [1] is 77.6%; in experiment [2] it was 94%; in experiment [3], 67.4%; in experiment [4], 68%; in experiment [5] it was 57.3%; in experiment [6] it was 51.2%. Further, the growth in experiment [7] was 41.1%; in experiment [8] it was 85.5%; in experiment [9], 89.3%; in experiment [10], 67.9%.

With `O=c1c2ccccc2cc2n1CCN=C2c1ccccc1`, the growth in experiment [1] is 93.8%; in experiment [2], 96%; in experiment [3], 99.7%; in experiment [4], 116%; in experiment [5] it was 101%; in experiment [6], 81%. The growth in [7] was 98%; in experiment [8] it was 102%; in [9], 96.8%; in [10] it was 103%.

Regarding `CSc1ccc(C(=NNS(=O)(=O)c2ccc(C)cc2)c2ccc(Cl)cc2)cc1`, the growth in experiment [1] is 94%; in experiment [2], 98%; in experiment [3], 92.7%; in experiment [4], 98.6%; in experiment [5], 104%; in [6], 86.9%. Also, the growth in experiment [7] was 94.4%; in experiment [8] it was 99.6%; in experiment [9], 104%; in [10] it was 119%.

For `CN1CCN(Cc2ccc(NC(=O)c3cncc(C#Cc4cnc5ccc(N)nn45)c3)cc2C(F)(F)F)CC1`, the growth in experiment [1] was 4.35% (active); in experiment [2], 17.2%; in experiment [3], 12.4%; in experiment [4], -1.79% (active); in [5], 14.9%; in experiment [6], -22.7% (active). Moreover, the growth is 12.5% in experiment [7], 38.2% in experiment [8], 50.1% in [9] and -41.8% (active) in [10].

`O=C1/C(=C/C=C/c2ccco2)SC(=S)N1Cc1ccccc1`: the growth in experiment [1] is 89.6%; in [2] it was 95.2%; in [3] it was 91.8%; in experiment [4], 105%; in [5], 95.2%; in experiment [6] it was 87.1%. The growth in experiment [7] was 98.4%; in [8], 93.7%; in experiment [9], 101%; in experiment [10] it was 121%.

On to `COc1cc(-c2nc(-c3ccccc3)[nH]c2-c2ccnc(NCCCNS(=O)(=O)c3ccc(C)cc3)n2)ccc1F`, for which the growth in experiment [1] was 103%; in experiment [2] it was 75.7%; in [3], 93.1%; in experiment [4] it was 150%; in experiment [5], 91.9%; in experiment [6] it was 122%. Further, the growth in experiment [7] was 80%; in experiment [8], 74.2%; in experiment [9] it was 94.5%; in [10], 96%.

On to `CC(=O)Nc1ccccc1-c1nc2ccccc2s1`, for which the growth in experiment [1] was 91.8%; in experiment [2], 98.9%; in experiment [3], 101%; in experiment [4], 101%; in experiment [5], 101%; in experiment [6], 96.6%. The growth in experiment [7] was 95.7%; in [8], 106%; in [9], 104%; in experiment [10], 113%.

Regarding `CCOC(=O)c1cccnc1Nc1ccc(NC(=O)Nc2ccc(Cl)c(C(F)(F)F)c2)cc1`, the growth was 10.1% in experiment [1]; 52.4% in experiment [2]; 68.9% in experiment [3]; 54.1% in [4]; 17.2% in experiment [5]; -8.46% (active) in experiment [6]. The growth is 21% in [7], 42.8% in experiment [8], 68% in [9] and 31.7% in [10].

For `CCN(CC)CCOc1ccc(C(=C(C)Cc2ccc(OC)cc2)c2ccc(OCCN(CC)CC)cc2)cc1`, the growth in [1] is 82.6%; in experiment [2], 81.3%; in experiment [3], 81.5%; in experiment [4], 62.6%; in experiment [5], 38.4%; in [6], 19.9%. The growth was 76.8% in [7], 52.6% in [8], 60.5% in experiment [9] and -78.2% (active) in experiment [10].

Turning to `CC(C)(O)c1cncc(-c2ccc3ncc(C#N)c(N4CCc5cc(F)c(Cl)cc54)c3c2)c1`, the growth is 26.8% in experiment [1]; -6.33% (active) in experiment [2]; 11% in [3]; 1.17% (active) in experiment [4]; 11.1% in [5]; -8.73% (active) in experiment [6]. For the same compound, the growth was -2.54% (active) in experiment [7], 6.02% (active) in experiment [8], 8.75% (active) in experiment [9] and 14.5% in experiment [10].

On to `N#C/C(=N\Nc1ccc(F)cc1)C(=O)Nc1cc(-c2ccccc2)nn1-c1ccccc1`, for which the growth in experiment [1] is 0.456% (active); in [2], 2.16% (active); in experiment [3] it was 0.72% (active); in experiment [4] it was 18.2%; in experiment [5], 4.31% (active); in [6], -21.3% (active). Further, the growth in experiment [7] is 6.57% (active); in experiment [8] it was 11%; in experiment [9] it was 21.3%; in [10] it was -7.35% (active).

Consider `C#Cc1nc(/C=C/CCCCCCC(=O)NO)cs1`, for which the growth in [1] is -34.2% (active); in [2] it was 87.6%; in [3], 85.2%; in experiment [4], 73.4%; in experiment [5] it was 51.8%; in [6], -52.3% (active). Moreover, the growth in experiment [7] is -61.4% (active); in [8], 61.6%; in [9], -87.8% (active); in [10], 81.8%.

For the compound `CCNCCOc1ccc(/C(=C(/CC)c2ccc(Cl)cc2)c2ccc(OCCCN(C)C)cc2)cc1`, the growth in experiment [1] is -87.3% (active); in experiment [2], -66.4% (active); in [3] it was -95.4% (active); in experiment [4], -80.1% (active); in [5] it was -74.2% (active); in [6] it was -74.6% (active). Moreover, the growth was -76.7% (active) in [7], -60.9% (active) in experiment [8], -86% (active) in experiment [9] and -82.3% (active) in experiment [10].
